Source: PubChem BioAssay (NCATS)
Results filed as inconclusive are left out. The source made the active and inactive calls. The call rests on the fitted dose curve; in most records, active means well fitted inhibition curve with a large enough effect; inconclusive means small, poorly fitted or top-dose-only effect; inactive means flat fitted curve, though single readings scatter. *1 amine or outer side, *2 acyl side, *3 side chain or, on linkers, in order; H or OH if unused. Where a SMILES comes first, the peptide text is derived from it. [ ]: non-standard residue; d: D form. ξ: configuration not given here. X4 = CC(C)=CCc1cc(C(O)C(N[*:1])C(=O)[*:2])ccc1O; ξLac(3-iPr) = CC(C)CC(O)C(=O)O; NMeV = CN[CH](C(=O)O)C(C)C; βAla = NCCC(=O)O
On the % scale 0 is the no-effect control and ±100 the full control effect.

What follows are compounds tested against Calcium and integrin-binding protein 1 (Homo sapiens) (UniProt Q99828) (assay: Primary qHTS for Identification of Calcium Integrin Binding Protein 1 (CIB1) Competitor (AID 1508620;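 further: GST tagged CIB1 binding a fluorescein labelled alphaIIb integrin peptide tracer; top concentration of the series differs between compounds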)). Conditions: CIB1-GST / FITC-alphaIIb peptide fluorescence polarization; series mostly up to 114 µM; activity change, negative = inhibition: at the top concentration.
Sequence of Calcium and integrin-binding protein 1 (Homo sapiens) (Q99828 whole entry, looked up): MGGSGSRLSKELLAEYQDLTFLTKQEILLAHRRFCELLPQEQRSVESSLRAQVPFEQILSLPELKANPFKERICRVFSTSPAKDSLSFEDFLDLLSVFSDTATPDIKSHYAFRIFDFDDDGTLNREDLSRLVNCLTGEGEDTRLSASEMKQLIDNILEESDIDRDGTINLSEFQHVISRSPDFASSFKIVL
Summary of the method: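 Fluorescence polarization competition: CIB1-GST (1 uM final) preincubated with compound 15 min at room temperature, then FITC-labeled alphaIIb peptide (100 nM final) added for another 15 min. Polarization read at Ex 480/Em 540.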
In the case of `CC1(C)CCC2(C(=O)OC3OC(CO)C(O)C(O)C3O)CCC3(C)C(=CCC4C5(C)CCC(OC6OC(C(=O)O)C(OC7OC(CO)C(O)C(O)C7O)C(OC7OC(CO)C(O)C(O)C7O)C6O)C(C)(C)C5CCC43C)C2C1` (stereo not given), the “activity change, negative = inhibition” value is reported as -4.6% [at 30.2 µM] (inactive).
With `CC1(C)CC[C@]2(C(=O)O[C@@H]3O[C@H](CO)[C@@H](O)[C@H](O)[C@H]3O)CC[C@]3(C)C(=CCC4[C@@]5(C)C[C@@H](O)[C@H](O)[C@](C)(C(=O)O)C5CC[C@]43C)C2C1O` (stereo not given in full) the “activity change, negative = inhibition” value was 4.85% [at 30.2 µM] (inactive).
In the case of `O=C1CCC(c2ccccc2)(C2CCN(Cc3ccc(I)cc3)CC2)C(=O)N1` (stereo not given), the “activity change, negative = inhibition” value is reported as -4.76% (inactive).
For `CC1=C(C)C(=O)OC(C(C)C2CCC3C4CC=C5CC(OC6OC(COC7OC(CO)C(O)C(O)C7O)C(O)C(O)C6O)CC(O)C5(C)C4CCC23C)C1` (stereo not given), the “activity change, negative = inhibition” value was 5.64% [at 30.2 µM] (inactive).
For `CC(C)=CCc1cc(C(O)C2NC(=O)CNC(=O)C(Cc3c[nH]c4ccccc34)NC(=O)C3CCCN3C(=O)CNC(=O)C(C(C)C)NC(=O)CNC2=O)ccc1O` (stereo not given) (cyclo(G[X4]GVGPW); configuration not given here), the “activity change, negative = inhibition” value was -4.64% [at 30.2 µM] (inactive).
`CC(C)CC1OC(=O)C2CCCN2C(=O)CCNC(=O)C(Cc2ccccc2)NC(=O)C(C(C)C)N(C)C(=O)C(C(C)C)N(C)C1=O` (stereo not given) (cyclo([ξLac(3-iPr)][NMeV][NMeV]F[βAla]P); configuration not given here) was tested, and the “activity change, negative = inhibition” value was 0.701% [at 30.2 µM] (inactive).
In the case of `C[C@@H]1C[C@H]2O[C@@H]2/C=C\C=C\C(=O)Cc2c(Cl)c(O)cc(O)c2C(=O)O1`, the “activity change, negative = inhibition” value is reported as -11.2% [at 30.2 µM] (inactive).
With `O=S(=O)(c1ccccc1)c1cnc2c(N3CCNCC3)cccc2c1` the “activity change, negative = inhibition” value was -9.45% (inactive).
For `COc1cc(Nc2nc3ccccc3nc2NS(=O)(=O)c2ccc(NC(=O)c3ccc(OC)c(C)c3)cc2)cc(OC)c1`, the “activity change, negative = inhibition” value was -3.75% (inactive).
In the case of `CC1OC(OC2C(CO)OC(OCC3OC(OC(=O)C45CCC(C)(C)CC4C4=CCC6C7(C)CCC(OC8OC(CO)C(O)C(OC9OC(CO)C(O)C(O)C9O)C8O)C(C)(C)C7CCC6(C)C4(C)CC5)C(O)C(O)C3O)C(O)C2O)C(O)C(O)C1OC1OC(CO)C(O)C(O)C1O` (stereo not given), the activity change, negative = inhibition is reported as -4.16% [at 12.4 µM] (inactive).
In the case of `C[C@@H]1O[C@@H](O[C@@H]2[C@@H](O)[C@@H](O[C@]3(CO)O[C@H](CO)[C@@H](O)[C@@H]3OC(=O)/C=C/c3ccc(O)cc3)O[C@H](CO)[C@H]2OC(=O)/C=C/c2ccc(O)cc2)[C@H](O)[C@H](O)[C@H]1O[C@@H]1O[C@@H](C)[C@H](O[C@@H]2OC[C@](O)(CO)[C@H]2O)[C@@H](O)[C@H]1O`, the “activity change, negative = inhibition” value is reported as 0.266% [at 30.2 µM] (inactive).
With `CC1CC(C(O)C(C)(C)O)OC2CC3(C)C4(C)CCC5C(C)(C)C(=O)CCC5(C)C4CCC3(O)C12O` (stereo not given) the “activity change, negative = inhibition” value was 1.07% [at 57.7 µM] (inactive).
In the case of `Cc1nc(Nc2n[nH]c3c2CN(C(=O)NC(CN(C)C)c2ccccc2)C3(C)C)c2sccc2n1` (stereo not given), the “activity change, negative = inhibition” value is reported as -2.01% (inactive).
`Cc1ncc(CCCN(C)C)cc1Nc1ncc2c(n1)-c1ccc(C(F)(F)F)cc1NC(=S)C2` was tested, and the “activity change, negative = inhibition” value was -7.67% (inactive).
With `CC(O)CO[C@@H]1O[C@H](CO)[C@@H](O)[C@H](O)[C@H]1O` (stereo not given in full) the “activity change, negative = inhibition” value was 0.728% (inactive).
In the case of `O=C(O)c1cc(-c2c(-c3ccccc3)nn3ccccc23)n[nH]c1=O`, the “activity change, negative = inhibition” value is reported as -1.79% (inactive).
For `C[C@@H]1C(=O)O[C@H]2[C@H](O)C34[C@H]5C[C@@H](C(C)(C)C)C36[C@@H](OC(=O)[C@@H]6O)O[C@@]4(C(=O)O5)[C@@]12O` (stereo not given in full), the “activity change, negative = inhibition” value was 0.526% [at 57.7 µM] (inactive).
With `CC(=O)CCC1=C(C)C(O[C@@H]2O[C@H](CO)[C@@H](O)[C@H](O)[C@H]2O)C(O)CC1(C)C` (stereo not given in full) the “activity change, negative = inhibition” value was 2.55% [at 57.7 µM] (inactive).
With `CCC1C(=O)OC23C=C[C@@H]4C(C(=O)O)=CO[C@H](O[C@@H]12)[C@@H]43` (stereo not given in full) the “activity change, negative = inhibition” value was -5.08% (inactive).
For `N#C[C@@H]1CCCN1C(=O)CNC12CC3CC(CC(O)(C3)C1)C2`, the “activity change, negative = inhibition” value was 3.45% (inactive).
In the case of `C/C(=C\CC[C@@H](C)[C@H]1CC(O)[C@@]2(C)C3CC[C@H]4C(C)(C)[C@@H](OC5OCC(O)C(O)C5OC5OC(CO)C(O)C(O)C5O)CC[C@@]45C[C@@]35CC(O)[C@]12C)C(=O)O` (stereo not given in full), the “activity change, negative = inhibition” value is reported as -0.359% [at 30.2 µM] (inactive).
In the case of `FC(F)(F)c1cc(-c2ncn(/C=C\c3nnco3)n2)cc(C(F)(F)F)c1`, the “activity change, negative = inhibition” value is reported as -1.96% (inactive).
For `C[C@]1(CO)CCC[C@]2(C)C3=C(CCC12)COC3` (stereo not given in full), the “activity change, negative = inhibition” value was -0.927% (inactive).
With `CC(=O)OC[C@@]12C(=O)C[C@@H](C)[C@]3(C[C@@H](c4ccoc4)O[C@H]3OC(C)=O)[C@H]1CCC[C@]21CO1` the “activity change, negative = inhibition” value was 3.5% [at 57.7 µM] (inactive).
In the case of `C[C@@H]1C(=O)O[C@H]2[C@@H](O)C34[C@H]5C[C@@H](C(C)(C)C)C36[C@@H](OC(=O)[C@@H]6O)O[C@@]4(C(=O)O5)[C@@]12O` (stereo not given in full), the “activity change, negative = inhibition” value is reported as -1.82% (inactive).
